In PubChem BioAssay (NCI):
This is part of a sample that, as a whole, favours compounds with a hit. Of some 83,000 tested, about 20% had one in any assay.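 A percent growth of 40 corresponds to 60% growth inhibition; 0 means no net growth; -100 means all cells died. Active threshold: below 10.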 Values without a mark were called inactive. Activity calls are given as the source filed them.

Experiments:
Assay in all cases: NCI-60 one-dose screen, 48 h (100 = growth as untreated, 0 = no growth, -100 = all killed)
Conditions in all cases: 10 µM unless noted
DU-145 prostate = system: DU-145 prostate
MALME-3M melanoma = system: MALME-3M melanoma
MDA-MB-231 breast = system: MDA-MB-231 breast
RXF 393 renal = system: RXF 393 renal
SF-268 CNS = system: SF-268 CNS
SF-295 CNS = system: SF-295 CNS
SF-539 CNS = system: SF-539 CNS
UACC-257 melanoma = system: UACC-257 melanoma
HCT-15 colon = system: HCT-15 colon
HT29 colon = system: HT29 colon
SNB-75 CNS = system: SNB-75 CNS
SNB-19 CNS = system: SNB-19 CNS
U251 CNS = system: U251 CNS
PC-3 prostate = system: PC-3 prostate
SK-MEL-5 melanoma = system: SK-MEL-5 melanoma
UACC-62 melanoma = system: UACC-62 melanoma
LOX IMVI melanoma = system: LOX IMVI melanoma
SK-MEL-28 melanoma = system: SK-MEL-28 melanoma
M14 melanoma = system: M14 melanoma

| Compound | growth (DU-145 prostate) [%] | growth (MALME-3M melanoma) [%] | growth (MDA-MB-231 breast) | growth (RXF 393 renal) | growth (SF-268 CNS) [%] | growth (SF-295 CNS) | growth (SF-539 CNS) | growth (UACC-257 melanoma) [%] | growth (HCT-15 colon) | growth (HT29 colon) | growth (SNB-75 CNS) | growth (SNB-19 CNS) [%] | growth (U251 CNS) | growth (PC-3 prostate) [%] | growth (SK-MEL-5 melanoma) | growth (UACC-62 melanoma) | growth (LOX IMVI melanoma) | growth (SK-MEL-28 melanoma) [%] | growth (M14 melanoma) |
| --- | --- | --- | --- | --- | --- | --- | --- | --- | --- | --- | --- | --- | --- | --- | --- | --- | --- | --- | --- |
| N#C/C(=C\c1c(-c2ccccc2)[nH]c2ccccc12)C(=O)c1ccc(Cl)cc1 | 28.3 | 37.2 | 49.9% | 29.2% | 51.4 | 32.1% | -39.7% (active) | 68.2 | 31.1% | 17.3% | -4.21% (active) | 55.3 | 18.6% | 32.9 | 1.79% (active) | 28.6% | 44.4% | 50.9 |  |
| CC1(C)NCCC[C@]2(C)[C@H]3CC(=O)[C@H]4[C@@H]5C[C@](C)(CO)CC[C@]5(C)CC[C@@]4(C)[C@]3(C)CC[C@@H]12 | 96.4 | 102 | 118% | 91.4% | 85.3 | 106% | 91.2% | 114 | 98.9% | 69.8% | 78.1% | 99.4 | 91.4% | 83.5 | 98.3% | 98% | 97.1% | 105 |  |
| COc1ccc(C(=O)Cn2c(C(=O)c3ccccc3)nc3ccccc32)cc1 | 36.7 | 46.6 | 37.6% | 13.1% | 52.9 | 12.2% | 15.1% | 54.3 | 18.6% | 14.2% | -8.26% (active) | 55.2 | 25.1% |  | -1.14% (active) | 15.7% | 43.8% | 94.2 | 6.97% (active) |
| N#CC1=C(N)Oc2c(ccc3ccccc23)C1c1ccccc1Cl (centres undefined) | 17.1 | 52 | 9.2% (active) | 17.9% | 51 | 8.26% (active) | -13.5% (active) | 60.1 | 10.7% | 70% | 13.3% | 32.9 | 12.4% | 20 | 9.89% (active) | 26.6% | 27.3% | 50.5 |  |
| Cc1ccc(C(=O)/C(=C/c2ccc([N+](=O)[O-])cc2)SCc2ccc(Cl)cc2)cc1 | 86.9 | 83.3 | 83.8% | 95.4% | 69.8 | 83.3% | 112% | 83 | 8.64% (active) | -22.7% (active) | 84.8% | 34.1 | -56.3% (active) |  | 91% | 65.9% | 0.133% (active) | 90.9 | 74.6% |
| COc1ccc(/C=C/c2nc(Nc3cccc(NC(C)=O)c3)c3ccccc3n2)cc1 | 88.7 | 102 | 85.3% | 104% | 92.1 | 83.1% | 98.5% | 95.6 | 70.9% | 85% | 90.5% | 92.4 | 88.5% |  | 87.5% | 44.2% | 59.3% | 104 | 72.9% |
| CCNc1nc2ccc(Nc3ccnc4cc(Cl)ccc34)cc2[nH]1 | 97 | 119 | 84.7% | 68.5% | 88.4 | 87.3% | 85.6% | 97.9 | 89.8% | 51.1% | 87.3% | 84.8 | 75.2% | 63.9 | 82.6% | 92.5% | 70.6% | 99.5 |  |
| N#Cc1c(-c2cccc([N+](=O)[O-])c2)nc(SCC(=O)c2ccc(Cl)cc2)[nH]c1=O | 105 | 99.9 | 99.3% | 102% | 97.7 | 104% | 100% | 105 | 103% | 105% | 72.2% | 92.8 | 97.3% |  | 106% | 93.6% | 96% | 107 |  |
| Cc1ccc(C(=O)/C(=C\c2ccc([N+](=O)[O-])cc2)S(=O)Cc2ccc(Cl)cc2)cc1 (centres undefined) | 23.3 | 34.1 | 23.8% | -69% (active) | 25.5 | 73.2% | 53.5% | 94.9 | 10.8% | -51.1% (active) | 75.5% | 46.8 |  |  | 78.5% | 5.87% (active) | -26.5% (active) | 46.6 | 41.4% |
| O=C1c2ccccc2CCC12OC2c1cn(-c2ccccc2)nc1-c1ccc(Cl)cc1 (centres undefined) | 111 | 105 | 91.9% | 93.1% | 93.1 | 71.9% | 93.4% | 96.1 | 41.4% | 102% | 90.9% | 91.9 | 64.8% |  | 83.1% | 63.8% | 81.6% | 100 | 97.7% |
| Cc1cccc(-c2cn3ccnc3c(-c3ccc4ncn(Cc5ccccc5)c4c3)n2)c1 | 85.8 | 125 | 71.6% | 98% | 92.8 | 85.7% | 92.7% | 120 | 64.8% | 58% | 78.3% | 97.4 | 80.6% | 75.2 | 89.9% | 97.5% | 85.2% | 101 |  |
| N=C1C(c2nc3ccccc3s2)=C(O)CN1c1cc(Cl)cc(Cl)c1 | 86.6 | 63.8 | 66.4% | 63.9% | 173 | 88.2% | 46.9% | 74.4 | 38.6% | 82.6% | 128% | 95.2 | 64.7% | 26.1 | 88.9% | 78.1% | 67% | 120 |  |
